Compounds with a hit are over-represented: about 6.7% of the library has one in this group of screens.
BoNT-F LC inh: BoNT F light chain protease inhibition; Multiplex microsphere protease cleavage assay, flow cytometry; inhibition, % at 10 µM; actives 0.22% (n = 360,000); AID 588497; in the data active means inhibition above about 35%, passing the limit was not always enough; inconclusive means no clear call, values can overlap the other calls
BoNT A protease: BoNT A light chain protease inhibition. multiplex microsphere protease substrate cleavage, flow cytometry. inhibition, % at 10 µM. actives 0.17% (n = 360,000). AID 588499; in the data active means inhibition above about 30%; inconclusive means no clear call, values can overlap the other calls
Anthrax LF prot: anthrax lethal factor protease inhibition. multiplex microsphere protease cleavage assay, LF. inhibition, % at 10 µM. actives 0.12% (n = 360,000). AID 588501; in the data active means inhibition above about 30%; inconclusive means no clear call, values can overlap the other calls
Autofluor counter: flagged as autofluorescent in microsphere protease counterscreen; compound autofluorescence counterscreen, microsphere flow cytometry; stronger effect = higher value; fluorescence intensity (concentration not given with the values); actives 3.1% (n = 360,000); AID 624483; in the data active means fluorescence intensity above about 16000; inconclusive means no clear call, values can overlap the other calls
FBA Mtb inh: inhibitors of M. tuberculosis fructose-bisphosphate aldolase; purified M. tuberculosis FBA, fluorescence read-out; inhibition, % at 1 µM; actives 2.3% (n = 360,000)
Target sequence (P9WQA3 whole entry, looked up): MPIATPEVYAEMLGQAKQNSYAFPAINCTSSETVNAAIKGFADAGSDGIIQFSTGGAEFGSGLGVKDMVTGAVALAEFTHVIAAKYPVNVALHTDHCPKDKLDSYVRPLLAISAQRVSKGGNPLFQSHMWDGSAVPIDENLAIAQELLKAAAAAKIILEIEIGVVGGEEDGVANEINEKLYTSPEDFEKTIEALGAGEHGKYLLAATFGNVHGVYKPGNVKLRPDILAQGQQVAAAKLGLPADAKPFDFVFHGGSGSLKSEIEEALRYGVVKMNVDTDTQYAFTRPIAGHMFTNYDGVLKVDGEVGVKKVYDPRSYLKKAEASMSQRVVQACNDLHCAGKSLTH
GDH-TPI counter-1: counter-screen for M. tuberculosis FBA inhibitors: GDH-TPI coupled enzymes. GDH-TPI coupled enzyme counterscreen, NADH absorbance. actives 1.2% (n = 360,000). inhibition, % at 4.8 µM; in the data active means inhibition above about 30%
Mtb FBA confirm: Mtb FBA inhibition, confirmed. shares compounds with FBA Mtb inh. purified M. tuberculosis FBA, fluorescence read-out. inhibition, % at 1 µM. actives 78% (n = 5,600). AID 651616
GDH-TPI counter-2: GDH-TPI inhibition counter-screen for FBA inhibitors; shares compounds with FBA Mtb inh; GDH-TPI coupled enzyme counterscreen, fluorescence; inhibition, % at 1 µM; actives 81% (n = 5,600); AID 652141; in the data active means inhibition above about 10%
GDH-TPI dose: counter-screen for M. tuberculosis FBA inhibitors: GDH-TPI dose response; GDH-TPI coupled enzyme assay, fluorescence, artifact counterscreen; shares compounds with FBA Mtb inh; AID 652145; actives 79% (n = 170); IC50, µM; call rule not given here
Each line names hits and unclear results; the compound was inactive in the other large screens (follow-up assays come after a bar, where shown). Unless noted, no stated cut-off is given here; in the data, active means inhibition above about 27%; inactive means the rest.

COC(=O)CSc1nnc(-c2ccc(S(=O)(=O)N3CCCC3)cc2)o1	none
Nc1c(C(=O)NCc2ccco2)c2nc3ccccc3nc2n1CCN1CCOCC1	Autofluor counter 21216, FBA Mtb inh 72.4 | Mtb FBA confirm 107.5 | GDH-TPI counter-2 88.9
CC(=O)N(C(C)=O)c1ncnc2c1c(-c1ccc(Cl)cc1)nn2C(C)(C)C	FBA Mtb inh 50.2 | Mtb FBA confirm inactive | GDH-TPI counter-2 inactive
Nc1c(C(=O)Nc2ccc(Cl)cc2)sc2nc(N3CCOCC3)c3c(c12)CCCC3	FBA Mtb inh 37.2 | Mtb FBA confirm inactive | GDH-TPI counter-2 inactive
CCN(CC)CCNC(=O)CCc1c(C)nc2c(c(C)nn2-c2ccc(C)cc2)c1C	FBA Mtb inh 41 | Mtb FBA confirm inactive | GDH-TPI counter-2 inactive
O=c1[nH]c2ccccc2nc1/C=C(\O)c1cccs1	none
O=C(Nc1ccccc1)C(=O)Nc1ccccn1	none
Cc1ccc(C)c(S(=O)(=O)Nc2ccc(S(=O)(=O)Nc3ncccn3)cc2)c1	none
CCOc1ccc2oc(C(=O)OCC(=O)NC(=O)NC)c(C)c2c1	Autofluor counter inconclusive
COc1cc2oc(=O)ccc2cc1[C@H](O)[C@@H](O)C(C)(C)O	FBA Mtb inh 49 | Mtb FBA confirm 47 | GDH-TPI counter-2 32
Clc1ccc(-c2nnc(-c3ccccc3)o2)cn1	none
CC1CCCCC12NC(=O)N(CC(=O)NC(=O)Nc1ccc3c(c1)OCCO3)C2=O (stereo unspecified)	none
CCc1ccc(C(=O)/C=C/c2ccc([N+](=O)[O-])o2)cc1	none
COc1ccc2[nH]c3c(c(=O)c2c1)CCCC3	FBA Mtb inh 30.1 (no result: GDH-TPI counter-1) | Mtb FBA confirm active | GDH-TPI counter-2 153.3
Nc1c(C(=O)NCCN2CCOCC2)c2nc3ccccc3nc2n1-c1cccc(F)c1	FBA Mtb inh 103.8 | Mtb FBA confirm inactive | GDH-TPI counter-2 inactive
CCN(CC)CCNC(=O)c1cc2c(=O)n(C)c3ccccc3c2n1C	FBA Mtb inh 27.6 | Mtb FBA confirm active | GDH-TPI counter-2 active
Brc1ccc(-c2nnc(-c3ccco3)o2)cc1	FBA Mtb inh 59.8 | Mtb FBA confirm 149.1 | GDH-TPI counter-2 145.3
CN1CCSc2ccc(C(=O)NCc3cccc(Br)c3)cc21	FBA Mtb inh 66 | Mtb FBA confirm 51 | GDH-TPI counter-2 35
O=C(O)C1CCN(C(=O)CSc2nc3ccccc3s2)CC1	none
CC(C)(C)c1cc(NCCCn2ccnc2)n2ncc(-c3ccc(Cl)cc3)c2n1	BoNT A protease inconclusive, Autofluor counter 25531, FBA Mtb inh 60.9 | Mtb FBA confirm 59.8 | GDH-TPI counter-2 41.1
CC(NC(=O)c1ccc(N(C)C)cc1)c1ccc(F)cc1 (stereo unspecified)	none
CN(C)C(=O)[C@@H]1C[C@H]1[C@@H](NC(=O)OCc1ccccc1)c1ccccc1	none
O=C(COC(=O)COc1ccccc1)Nc1ccc(Br)cc1F	none
COCCCNC(=O)c1cc2c(-c3cccc(OC)c3)nn(C)c2s1	FBA Mtb inh 89.1 | Mtb FBA confirm 119.4 | GDH-TPI counter-2 107.5
CC(=O)c1cnn(-c2ccccc2)c1C	none
COc1ccc(-c2ccc(C#N)c(SCC(=O)NC3CC3)n2)cc1OC	FBA Mtb inh 99.2 | Mtb FBA confirm 107.9 | GDH-TPI counter-2 110.6
COCCNC(=O)CCc1c(C)nc2c(c(C)nn2-c2ccc(C)cc2)c1C	FBA Mtb inh 55 | Mtb FBA confirm 63 | GDH-TPI counter-2 49
N#Cc1ccc(CCc2ccccc2)[nH]c1=O	FBA Mtb inh 31 | Mtb FBA confirm inactive | GDH-TPI counter-2 inactive
CCN(CC(=O)NCc1cccs1)c1ccc(S(=O)(=O)N2CCOCC2)cn1	none
Cc1cc(-c2ccccc2)nc(N(C)NC(=O)C(C)(C)C)c1S(C)(=O)=O	none
Cc1nc(C)c(-c2ccc(SCC(=O)Nc3cccc(Cl)c3)nn2)s1	none
CCCN(CCC)Cc1c(C(=O)N/N=C/C(C)=C\c2ccco2)nnn1-c1nonc1N	none
O=S(=O)(c1ccc2ccccc2c1)N1C=CC(C(F)(F)F)=NCC1	FBA Mtb inh 86 | Mtb FBA confirm inactive | GDH-TPI counter-2 inactive
CC(=O)Nc1cccc(NC(=O)CSc2ccc(-c3cccnc3)nn2)c1	none
COc1cc(OC)cc(C(=O)NC(=S)Nc2ccc3[nH]c(=O)[nH]c3c2)c1	none
CC(C)CCNC(=O)c1cc(-c2ccco2)nc2ccccc12	FBA Mtb inh 111 | Mtb FBA confirm active | GDH-TPI counter-2 active
CCOC(=O)N1CCN(C(=O)c2cc3c(=O)n4ccccc4nc3s2)CC1	FBA Mtb inh 49.0 | Mtb FBA confirm 66.5 | GDH-TPI counter-2 58.0
COC(=O)C1=C(C)NC2=C(C(=O)CC(C)(C)C2)C1c1ccsc1 (stereo unspecified)	none
CCc1ccccc1NC(=O)COc1ccc2oc(-c3ccc(OC)cc3)cc(=O)c2c1	FBA Mtb inh 35 | Mtb FBA confirm 75 | GDH-TPI counter-2 52
CC1=C(C(=O)N2CCOCC2)C(c2ccccc2F)C2=C(CCCC2=O)N1 (stereo unspecified)	FBA Mtb inh 28 | Mtb FBA confirm 92 | GDH-TPI counter-2 61
Cc1ccc(-c2cc(C(=O)NCC3(N(C)C)CCCCC3)c3ccccc3n2)o1	FBA Mtb inh 29 | Mtb FBA confirm inactive | GDH-TPI counter-2 16
COC(=O)C(CCC(=O)CN1C(=O)c2ccccc2C1=O)N1C(=O)c2ccccc2C1=O (stereo unspecified)	none
O=c1c2c(nc3cc(-c4ccccc4)[nH]n13)CCC2	FBA Mtb inh 44 | Mtb FBA confirm 111 | GDH-TPI counter-2 98
CCN(CC)CCNC(=O)C(=O)NCC1OCCN1S(=O)(=O)c1ccc(Cl)cc1 (stereo unspecified)	none
COC(=O)c1ccc(C2/C(=C(\O)c3ccc4c(c3)OCCO4)C(=O)C(=O)N2CCCN(C)C)cc1 (stereo unspecified)	none
Nc1c(C(=O)Nc2ccccc2)sc2nc(N3CCOCC3)c3c(c12)CCCC3	FBA Mtb inh 51.4 | Mtb FBA confirm 158.1 | GDH-TPI counter-2 159.9
COc1cc(C(=O)OCCCOC(=O)c2cc(OC)c(OC)c(OC)c2)cc(OC)c1OC	none
CN1C(=O)c2ccccc2N(C)C1c1cccc(O)c1 (stereo unspecified)	BoNT-F LC inh inconclusive, FBA Mtb inh 59 | Mtb FBA confirm inactive | GDH-TPI counter-2 inactive

Assay outcomes (PubChem)
